The values below come from PubChem BioAssay AID624255 (Broad Institute, 2012).

The campaign covered roughly 77,000 compounds. About 4,600 (6%) were called active. Roughly 1% stayed inconclusive and do not appear here. This excerpt belongs to a sample that is enriched for actives. Values without a mark were called inactive.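 How the source made its calls: active means mean inhibition above about 93%, with at least 55% of replicates each passing it (limit read from the data, passing the limit was not always enough); inconclusive means only one of those two conditions holds; inactive means neither condition holds.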

The nature of this assay: growth inhibition of T. cruzi in host fibroblasts – cell-based, beta-gal Tulahuen parasites, NIH3T3 host, luminescence, primary screen (AID 624255). To be noted: T. cruzi beta-gal in NIH3T3, GalScreen luminescence, 90 h; at 8.34 µM; active compounds read high.
By inhibition is commonly meant the change of the read-out against control, counted positive when it falls. For `CNC(=O)C[C@H]1CC[C@H]2[C@H](COc3ccc(NC(=O)Nc4cccc(C)c4)cc3C(=O)N2C)O1`, the inhibition was 12.8%.

Regarding `C[C@@H]1CN([C@H](C)CO)C(=O)c2cc(NC(=O)Cc3ccccc3)ccc2O[C@@H](C)CCCCO[C@H]1CN(C)C(=O)Cc1ccccc1`, the inhibition was -33.3%.

In the case of `CS(=O)(=O)N1[C@H](C#N)[C@H](c2ccc(C#CC3CCCC3)cc2)[C@H]1CO`, the inhibition is 91.5%.

On to `COc1ccc(S(=O)(=O)Nc2ccc3c(c2)C(=O)N([C@@H](C)CO)C[C@H](C)[C@H](CN(C)S(=O)(=O)c2ccc(F)cc2)OCCCC[C@@H](C)O3)cc1`, for which the inhibition is 94.5%.

As to `C[C@@H](O)C#Cc1ccc([C@H]2[C@@H](CO)N3CCCCN(S(=O)(=O)c4ccccc4)C[C@@H]23)cc1`, the inhibition was 59.2%.

For the compound `C[C@@H]1CCCCO[C@@H](CN(C)Cc2ccc(C(F)(F)F)cc2)[C@H](C)CN([C@H](C)CO)C(=O)c2cc(NS(=O)(=O)c3ccc(F)cc3)ccc2O1`, the inhibition is 56.1%.

Take `C[C@@H]1CN([C@@H](C)CO)C(=O)c2cc(NC(=O)Nc3cccc4ccccc34)ccc2O[C@@H]1CN(C)Cc1ccc(-c2ccccc2)cc1`: the inhibition is 84.4%.

As for `O=C(Nc1ccc2c(c1)[C@@H]1C[C@H](CC(=O)N3CCOCC3)O[C@@H](CO)[C@@H]1O2)c1ccc2c(c1)OCO2`, the inhibition was 103% (active).

Turning to `CCC(=O)N1CCCCN2[C@H](C1)[C@@H](c1ccc(-c3ccc(F)cc3)cc1)[C@@H]2CO`, the inhibition is 101% (active).

For `N#C[C@H]1[C@H](c2ccc(C#Cc3ccc(F)cc3)cc2)[C@@H](CO)N1C(=O)C1CCCC1`, the inhibition is 92.9%.

With `CCCNC(=O)N1[C@H](C#N)[C@@H](c2ccc(C3=CCCC3)cc2)[C@H]1CO`, the inhibition is -28.9%.

Consider `Cc1ccc(S(=O)(=O)N(C)C[C@H]2OCCCC[C@@H](C)Oc3ccc(NS(C)(=O)=O)cc3C(=O)N([C@H](C)CO)C[C@@H]2C)cc1`, for which the inhibition is -8.39%.

In the case of `COc1ccccc1CNC(=O)C[C@@H]1CC[C@H](NC(=O)CN(C)C)[C@@H](CO)O1`, the inhibition was 18.4%.

With `C[C@H](CO)N1C[C@H](C)[C@H](CN(C)S(=O)(=O)c2cccc(F)c2)Oc2ncc(/C=C/c3ccccc3)cc2C1=O`, the inhibition is 107% (active).

In the case of `COc1ccc(CN(C)C[C@@H]2Oc3ccc(NS(=O)(=O)c4ccc(OC)cc4)cc3C(=O)N([C@H](C)CO)C[C@H]2C)cc1`, the inhibition is 0.955%.

`CN(C)C(=O)c1ccc(-c2ccc([C@@H]3[C@@H](CO)N4CCCCN(CC5CC5)C[C@H]34)cc2)cc1`: the inhibition is 11.3%.

For `COc1cccc(S(=O)(=O)N2CCCCN3[C@H](CO)[C@H](c4ccc(C#CC5CC5)cc4)[C@H]3C2)c1`, the inhibition was 118% (active).

Turning to `CO[C@H]1CN(C)C(=O)c2ccc(NC(C)=O)cc2OC[C@H](C)N(C(=O)c2ccccc2)C[C@H]1C`, the inhibition is -19.6%.

For `C[C@H](O)C#Cc1ccc2c(c1)O[C@@H](CN(C)Cc1cncnc1)[C@H](C)CN([C@H](C)CO)S2(=O)=O`, the inhibition is -5.8%.

As for `COc1cccc(-c2ccc3n(c2=O)C[C@H]2[C@H](CO)[C@@H](C(=O)N4CCCCC4)N(C)[C@@H]32)c1`, the inhibition is 13.1%.

As to `CCCN1C[C@H](C)[C@@H](OC)CN(C)C(=O)c2cc(NS(=O)(=O)CC)ccc2OC[C@H]1C`, the inhibition is -88%.

With `Cc1ccc(S(=O)(=O)N2C[C@@H](O)COC[C@@H]3O[C@@H](CC(=O)N[C@H]4CCN(Cc5ccccc5)C4)CC[C@H]32)cc1`, the inhibition was -6.53%.

As to `CC=Cc1ccc2n(c1=O)C[C@@H]1[C@@H](CO)[C@H](C(=O)NCC3CC3)[C@H]2N1C(=O)c1ccccc1` (mixture of isomers), the inhibition was 35.2%.

For `CCCN(C)C[C@@H]1Oc2cc(C#CC3CCCCC3)ccc2S(=O)(=O)N([C@@H](C)CO)C[C@@H]1C`, the inhibition was 42.1%.

Turning to `C[C@@H]1CN([C@H](C)CO)S(=O)(=O)c2ccc(C#CC3CC3)cc2O[C@H]1CN(C)Cc1ccccc1F`, the inhibition is 81.5%.

As to `C[C@H](CO)N1C[C@H](C)[C@H](CN(C)Cc2ccncc2)Oc2cc(-c3cncnc3)ccc2S1(=O)=O`, the inhibition was 16.7%.

Take `C/C=C/c1ccc([C@@H]2[C@@H](CN(C)C(C)=O)N(C(=O)C3CC3)[C@H]2CO)cc1`: the inhibition was -20.4%.

As for `Cn1cnc(S(=O)(=O)N2C[C@H](O)COC[C@@H]3O[C@H](CC(=O)NC4CCCC4)CC[C@H]32)c1`, the inhibition was 5.65%.

`CC(C)(O)C#Cc1ccc([C@H]2[C@H]3CN(C(=O)c4ccncc4)CCCCN3[C@H]2CO)cc1`: the inhibition was 22%.

`C[C@@H]1CCCCO[C@H](CN(C)S(=O)(=O)c2ccc(Cl)cc2)[C@@H](C)CN([C@H](C)CO)C(=O)c2cc(NC(=O)Nc3ccc4c(c3)OCO4)ccc2O1`: the inhibition is 82.9%.

Consider `CCCC(=O)Nc1ccc2c(c1)OC[C@@H](C)N(CC1CCOCC1)C[C@H](C)[C@H](OC)CN(C)C2=O`, for which the inhibition is 7.69%.

For the compound `C[C@@H]1CN([C@H](C)CO)C(=O)c2cc(C#Cc3ccccn3)cnc2O[C@H]1CN(C)Cc1ccccc1`, the inhibition is 120% (active).

`COc1cccc(S(=O)(=O)N(C)C[C@H]2Oc3cc(C#CCN(C)C)ccc3S(=O)(=O)N([C@H](C)CO)C[C@H]2C)c1`: the inhibition was 75.2%.

As for `CN(C)CCCNC(=O)C[C@H]1CC[C@H]2[C@@H](COC[C@H](O)CN2C(=O)c2ccncc2)O1`, the inhibition was -84.6%.

On to `Cc1ccc(S(=O)(=O)N2C[C@H](O)COC[C@@H]3O[C@H](CC(=O)N[C@H]4CCN(Cc5ccccc5)C4)CC[C@H]32)cc1`, for which the inhibition is 51.3%.

Regarding `Cc1ccc(S(=O)(=O)Nc2ccc3c(c2)C(=O)N([C@H](C)CO)C[C@H](C)[C@@H](CN(C)Cc2ccccc2)OCCCC[C@H](C)O3)cc1`, the inhibition is 38.8%.

As to `CC(=O)N1[C@@H](CO)[C@H](c2ccccc2)[C@@H]1CN(C(=O)c1ccccc1)C(C)C`, the inhibition is 26.7%.

For `Cc1ccc(-c2cnc3c(c2)C(=O)N([C@@H](C)CO)C[C@@H](C)[C@H](CN(C)Cc2ccccc2F)O3)cc1`, the inhibition was 111% (active).

For the compound `C[C@@H](NC(=O)[C@H]1[C@H](CO)[C@H]2Cn3c(cccc3=O)[C@@H]1N2Cc1cccnc1)c1ccccc1`, the inhibition was 50%.
